Assay: small molecules boosting NK-mediated OVCAR3 lysis – imaging, primary NK cells, calcein-AM imaging, primary screen (AID 1508625);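 also: compound given to NK cells 16 h before adding targets at 1.5 to 1 ratio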;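 as to z-score: more negative robust z means stronger NK killing of tumor cells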
Conditions: OVCAR3 lysis by primary NK cells, at 5 µM; z-score: measured here: robust Z-score, single-point normalisation

SMILES | corrected activity, negative = more killing [%] | z-score
Cc1ccc(S(=O)(=O)N2CCCCCC2)cc1C | 1.77 | 0.548
COc1cc(C=C2C=C(c3ccc(C)cc3)OC2=O)cc(OC)c1OC | -0.351 | -0.181
CN(C)c1ccc(C=CC=C2SC(=S)N(Cc3ccccc3)C2=O)cc1 | -3.62 | -1.88
O=C(Nc1ccc(Cc2ccncc2)cc1)C1CCC(N2C(=O)C3CC=CCC3C2=O)CC1 (stereo unspecified) | -4.96 | -1.89
COc1ccc(OC)c(C2NC(=S)NC(C)=C2C(=O)Nc2ccccc2)c1 (stereo unspecified) | -2.97 | -0.92
COc1ccccc1Nc1ncc(C(=O)N2CCC(Cc3ccccc3)CC2)c2ccccc12 | -5.51 | -1.37
CCOC(=O)c1c(NC(=O)c2cc([N+](=O)[O-])ccc2N2CCCCCC2)sc2c1CCCC2 | -2.4 | -0.744
CCCCOc1ccc(C(=O)N2CCN(C(=O)N(C)C)CC2)cc1 | -0.23 | -0.128
CCC(C)NC(=O)Cn1c(=O)n(-c2cc(OC)cc(OC)c2)c(=O)c2sccc21 (stereo unspecified) | -7.6 | -2.16
COc1ccc2c(c1)c(C(C)=O)c(C)n2-c1ccccc1C | -0.941 | -0.487
COc1cc2nc(SCC(=O)Nc3cc(C(F)(F)F)ccc3Cl)n(Cc3ccco3)c(=O)c2cc1OC | -3.79 | -1
Cc1ccc(C(=O)Nc2cccc(C(=O)N3CCOCC3)c2)cc1Cl | -0.0326 | -0.0182
CCOc1ccc(C(=O)N2CCc3cc(OC)c(OC)cc3C2)cc1 | -2.29 | -0.852
CCN(C(=O)c1c(-c2ccccc2)noc1C)C1CCCCC1 | -2.37 | -0.905
N#Cc1cccn1Cc1ccccc1Cl | -4.07 | -1.1
COc1ccccc1N1C(=O)C2C(C(C)=O)=NN(c3ccc(Cl)cc3)C2C1=O (stereo unspecified) | -1.87 | -0.704
O=C(NN=Cc1ccncc1)c1n[nH]c2c1CCC2 | -1.79 | -0.783
CC1=NN(C(=O)c2ccc(C(N)=O)cc2)C(O)(C(F)(F)F)C1 (stereo unspecified) | -1.91 | -0.786
COc1ccc2cc3cc(C(=O)N(C)c4cc(C)ccc4C)oc3nc2c1 | -6.86 | -1.68
O=C(COc1ccc(Cl)cc1)N1CCN(C(=O)c2ccccc2F)CC1 | -1.94 | -0.865
COc1ccc2nc3oc(C(=O)NCCc4ccc(Cl)cc4)cc3cc2c1 | -5.81 | -1.43

SMILES | corrected activity, negative = more killing [%] | z-score
COc1ccc(CN2C(=O)c3ccccc3C2C(=O)NCCCN2CC(C)CC(C)C2)cc1 (stereo unspecified) | -3.06 | -0.869
COc1ccc(C2=NN(c3nc(-c4ccc(OC)c(F)c4)cs3)C(c3ccco3)C2)cc1 (stereo unspecified) | -2.68 | -1.01
Cc1c(C(=O)O)oc2ccc(S(=O)(=O)N3CCOCC3)cc12 | -2.57 | -0.692
Cc1nn(C(=O)c2cccnc2)c(C)c1Sc1ccc(Cl)cc1 | -1.68 | -0.87
COc1ccc(C2Nc3ccccc3NC3=C2C(=O)CC(c2ccco2)C3)cc1 (stereo unspecified) | -2.08 | -0.853
CCCSc1nc2c([nH]c3ccccc32)c(=O)n1-c1ccc(OC)cc1 | -5.59 | -1.39
CCCC(=O)Nc1cc(-c2nc3ccc(C)cc3o2)ccc1Cl | -2.67 | -1.43
COCCNCC(O)Cn1c2ccccc2c2ccccc21 (stereo unspecified) | 2.4 | 0.916
Cc1ccc(-c2nc3ccccc3c(C(=O)O)c2C)cc1 | -2.28 | -1.18
Cc1ccc(-n2c(SCC(=O)Nc3cccc(F)c3)nc3c(c2=O)SCC3)cc1 | -3.47 | -0.864
CCCCNC(=O)c1cc(Nc2ccc(CC)cc2)nc2ccccc12 | -8.29 | -2.03
O=C1CC(c2ccc(Cl)cc2)CC2=C1C(c1cccc(F)c1)Nc1ccccc1N2 (stereo unspecified) | -9.53 | -2.95
COc1ccccc1OCc1cccc([N+](=O)[O-])c1 | -5.65 | -3.15
CCCCOC(=O)c1ccc2c(c1)C(=O)N(c1cccc(Cl)c1)C2=O | -8.14 | -2.52
COc1ccc(C(N)=NOC(=O)CSc2ccccc2)cc1 | -1.04 | -0.576
Cc1cc(NC(=O)CSc2nc3ccc(Br)cc3c3nc4ccccc4n23)no1 | -5.14 | -1.36
COc1ccc(OC)c(NC(=O)C(N)=O)c1 | 1.08 | 0.459
CCCSc1nc2c([nH]c3ccccc32)c(=O)n1-c1ccc(F)cc1 | -3.57 | -0.888
N#CCCCSc1nnnn1-c1ccccc1 | -7.28 | -2.25
CCC1=NN(C(=O)c2cccc(Cl)c2)C(O)(C(F)(F)F)C1 (stereo unspecified) | -2.2 | -0.839
COc1ccc(C(=O)N2N=C(C(C)C)CC2(O)C(F)(F)F)cc1OC (stereo unspecified) | -4.89 | -1.46

SMILES | corrected activity, negative = more killing [%] | z-score
COC(=O)c1ccc(C=NNc2nc(-c3ccc(Cl)cc3)cs2)cc1 | -2.03 | -0.861
Brc1cccc(-c2nnc3sc(CN4CCOCC4)cn23)c1 | -6.12 | -1.74
O=[N+]([O-])c1cccc(CN2CCN3CCCC3C2C2CCCCC2)c1 (stereo unspecified) | 0.41 | 0.179
COc1ccc(S(=O)(=O)NCc2ccc(C(=O)N(C)Cc3ccco3)cc2)cc1 | -7.7 | -1.89
O=S(=O)(c1ccc(Br)c2nsnc12)N1CCC(Cc2ccccc2)CC1 | -3.43 | -1.06
Cc1[nH]c2ccc(-c3n[nH]c(=S)n3C)cc2c1C | -0.764 | -0.278
COc1ccc(C(O)=C2C(=O)C(=O)N(CCN3CCNCC3)C2c2ccc(OC)cc2)cc1 (stereo unspecified) | -4.32 | -1.87
COc1ccc(OCCCN2CCc3ccccc3C2)cc1 | -4.65 | -2.58
Cc1ccc(-c2cc(C(F)(F)F)n3ncc(C(=O)N4CCC(C)CC4)c3n2)cc1 | -5.63 | -1.79
COc1ccc2c(c1OC)C(=O)OC2CC(=O)c1ccc(C)cc1 (stereo unspecified) | -8.12 | -1.71
COc1ccc(NC(=O)c2sc3cc([N+](=O)[O-])ccc3c2Cl)c(OC)c1 | -2.66 | -0.942
O=C(Nc1ccccc1C(=O)Nc1ccc(Br)cn1)c1ccccc1 | -6.2 | -2.34
Cc1ccc(C2C(C(=O)c3ccco3)=C(O)C(=O)N2c2nnc(C)s2)cc1 (stereo unspecified) | -5.27 | -2.29
Cc1sc2ncn(CC(=O)Nc3ccc(Oc4ccccc4)cc3)c(=O)c2c1S(=O)(=O)N1CCN(C)CC1 | -6.04 | -1.5
O=C(COc1ccc(Br)cc1)NCc1ccco1 | -0.415 | -0.147
O=C(CSCc1ccccc1Cl)NCCc1ccc(Cl)cc1 | -1.86 | -0.502
Cc1ccc(C(=O)CC2(O)C(=O)N(C(C)C)c3ccccc32)c(C)c1 (stereo unspecified) | -3.79 | -1.13
COC(=O)CCC(=O)NNC(=O)c1ccc(Br)cc1 | -3.77 | -1.49
O=C(NN=C1CCCCC1)C(=O)Nc1ccc(Cl)cc1 | -4.69 | -1.99
Cn1c(SCC(=O)Nc2cccc3ccccc23)nc2c([nH]c3ccccc32)c1=O | -9.34 | -2.32
CCCc1c(C)c2cc3c(C)coc3cc2oc1=O | -6.81 | -2.03

From PubChem BioAssay AID1508625 (Wald Lab, School of Medicine, Case Western Reserve …, 2021)
